This note sets out measurements from PubChem BioAssay (EPA / NIEHS).

Structures are written as SMILES. Active and inactive are the calls of the source. How the source made its calls: active means hit-call score of the fitted dose curve at least 0.9, where 1 is the maximum; inactive means score below 0.9.

The term AC50 denotes the concentration giving half of the maximal activity seen.

Holding throughout (conditions): mRNA level, 48 h; actives raise or lower the signal
Read-out in assay [1]: Nuclear factor NF-kappa-B p105 subunit (Homo sapiens) (UniProt P19838)
The assay can be described thus: LTEA_HepaRG_NFKB1: Life Technologies and Expression Analysis (LTEA) Assay for Nuclear Factor Kappa B Subunit 1 (NFKB1) using HepaRG (AID 2283521).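 Further: TaqMan qRT-PCR transcript normalised to ACTB GAPDH and POLR2A housekeeping genes.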 A digest of the protocol:
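Human HepaRG cells receive eight half-log concentrations, highest 100 uM, for 48 h. NFKB1 expression is then quantified by qRT-PCR and analysed for up- or down-regulation relative to 0.5% DMSO vehicle.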

Read-out in assay [2]: Phosphatase and tensin (PTEN), PTEN (gene 5728)
The assay can be described thus: LTEA_HepaRG_PTEN: Life Technologies and Expression Analysis (LTEA) Assay for Phosphatase and tensin (PTEN) using HepaRG (AID 2283523). A digest of the protocol:
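HepaRG cells, 48 h after plating, exposed in duplicate for 48 h in serum-free induction medium to 8 half-log concentrations up to 100 uM (0.5% DMSO). PTEN mRNA by qRT-PCR, normalized to ACTB, GAPDH, POLR2A; bidirectional fit versus DMSO.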

Read-out in assay [3]: solute carrier (SLC22A1), SLC22A1 (gene 6580)
The assay can be described thus: LTEA_HepaRG_SLC22A1: Life Technologies and Expression Analysis (LTEA) Assay for solute carrier (SLC22A1) using HepaRG (AID 2283524). The method in brief:
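Differentiated human HepaRG cells in serum-free induction medium, exposed 48 h in duplicate to 8-point half-log series from 100 µM top in 0.5% DMSO. SLC22A1 mRNA by TaqMan qRT-PCR normalized to ACTB, GAPDH, POLR2A; bidirectional fit versus DMSO.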

Read-out in assay [4]: Pyruvate Dehydrogenase Kinase 4 (PDK4), PDK4 (gene 5166)
The assay can be described thus: LTEA_HepaRG_PDK4: Life Technologies and Expression Analysis (LTEA) Assay for Pyruvate Dehydrogenase Kinase 4 (PDK4) using HepaRG (AID 2283525). A digest of the protocol:
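HepaRG cells plated 48 h, then switched to serum-free induction medium and exposed in duplicate for 48 h to 8 half-log concentrations from 100 uM in 0.5% DMSO. PDK4 mRNA measured by qRT-PCR, normalized to ACTB, GAPDH and POLR2A; bidirectional fit versus DMSO.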

Read-out in assay [5]: NAD(P)H dehydrogenase [quinone] 1 (NQO1), NQO1 (gene 1728)
As to the kind of experiment: LTEA_HepaRG_NQO1: Life Technologies and Expression Analysis (LTEA) Assay for NAD(P)H dehydrogenase [quinone] 1 (NQO1) using HepaRG (AID 2283526). The method in brief:
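Human HepaRG hepatic cells received chemicals for 48 h in serum-free induction medium with 0.5% DMSO, up to 100 uM. Expression was assessed by TaqMan qRT-PCR against housekeeping controls and fitted bidirectionally against DMSO.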

Read-out in assay [6]: Nuclear factor erythroid 2-related factor 2 (Homo sapiens) (UniProt Q16236)
The assay can be described thus: LTEA_HepaRG_NFE2L2: Life Technologies and Expression Analysis (LTEA) Assay for Nuclear factor erythroid 2-related factor 2 (NFE2L2) Transcription Factor using HepaRG (AID 2283527).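 On outcome: TaqMan qRT-PCR transcript level normalised to ACTB GAPDH and POLR2A housekeeping genes.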 The method in brief:
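Differentiated human HepaRG cells, serum-free induction medium, exposed 48 h in duplicate to eight half-log concentrations up to 100 uM in 0.5% DMSO. NFE2L2 mRNA by Fluidigm TaqMan qRT-PCR, normalised to ACTB, GAPDH, POLR2A; bidirectional change versus DMSO.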

Read-out in assay [7]: succinate dehydrogenase complex iron sulfur subunit B (SDHB), SDHB (gene 6390)
The assay can be described thus: LTEA_HepaRG_SDHB: Life Technologies and Expression Analysis (LTEA) Assay for succinate dehydrogenase complex iron sulfur subunit B (SDHB) using HepaRG (AID 2283528). The method in brief: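 A human HepaRG culture in serum-free induction medium received test chemicals for 48 h over an eight-point range capped at 100 uM. SDHB expression change was quantified by qRT-PCR.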

Read-out in assay [8]: Signal transducer and activator of transcription 3 (Homo sapiens) (UniProt P40763)
As to the kind of experiment: LTEA_HepaRG_STAT3: Life Technologies and Expression Analysis (LTEA) Assay for Signal transducer and activator of transcription (STAT3) using HepaRG (AID 2283529). A digest of the protocol: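 Differentiated HepaRG cells, serum-free induction medium, dosed 48 h in duplicate, 8 half-log concentrations from 100 uM in 0.5% DMSO. STAT3 mRNA by qRT-PCR, normalised to ACTB, GAPDH, POLR2A; bidirectional fit versus DMSO.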

Read-out in assay [9]: solute carrier (SLCO1B1), SLCO1B1 (gene 10599)
The assay can be described thus: LTEA_HepaRG_SLCO1B1: Life Technologies and Expression Analysis (LTEA) Assay for solute carrier (SLCO1B1) using HepaRG (AID 2283530). The method in brief:
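Gain or loss of SLCO1B1 mRNA is fitted against the 0.5% DMSO vehicle in human HepaRG liver cells treated 48 h at up to 100 uM in half-log steps. Expression comes from qRT-PCR normalized to endogenous controls.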

Read-out in assay [10]: sulfotransferase 2A1 (SULT2A1), SULT2A1 (gene 6822)
As to the kind of experiment: LTEA_HepaRG_SULT2A1: Life Technologies and Expression Analysis (LTEA) Assay for sulfotransferase 2A1 (SULT2A1) using HepaRG (AID 2283531). A digest of the protocol:
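Cells were plated and cultured 48 h, switched to serum-free induction medium, then dosed in duplicate for 48 h (8 concentrations, max 100 uM). RNA was isolated and SULT2A1 expression measured by qRT-PCR; gain or loss of signal fitted relative to DMSO.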

Read-out in assay [11]: Transforming Growth Factor (TGFB1), TGFB1 (gene 7040)
As to the kind of experiment: LTEA_HepaRG_TGFB1: Life Technologies and Expression Analysis (LTEA) Assay for Transforming Growth Factor (TGFB1) Transporter using HepaRG (AID 2283533). The method in brief: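 Expression change of TGFB1 in human HepaRG cells is measured after a 48 h chemical exposure, up to 100 uM in 0.5% DMSO vehicle. Curves are fitted in both directions relative to the DMSO baseline.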

Read-out in the next assay: TIMP1, TIMP1 (gene 7076)
As to the kind of experiment: LTEA_HepaRG_TIMP1: Life Technologies and Expression Analysis (LTEA) Assay for TIMP1 using HepaRG (AID 2283534).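 Further: TaqMan qRT-PCR signal normalized to ACTB GAPDH and POLR2A housekeeping genes.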 A digest of the protocol: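 We dosed human liver HepaRG cultures for 48 hours with up to 100 uM test chemical and measured TIMP1 expression by qRT-PCR. Activity in either direction is fitted relative to the 0.5% DMSO vehicle.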

Read-out in assay [12]: Tumor necrosis factor receptor 1 (TNFRSF1A), TNFRSF1A (gene 7132)
The assay can be described thus: LTEA_HepaRG_TNFRSF1A: Life Technologies and Expression Analysis (LTEA) Assay for Tumor necrosis factor receptor 1 (TNFRSF1A) using HepaRG (AID 2283535). A digest of the protocol: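 Expression of TNFRSF1A in human HepaRG liver cells was measured by qRT-PCR 48 h after chemical dosing (maximum 100 uM). Bidirectional curve fitting used 0.5% DMSO as baseline.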

Read-out in assay [13]: Thyroid Hormone Responsive (THRSP), THRSP (gene 7069)
The assay can be described thus: LTEA_HepaRG_THRSP: Life Technologies and Expression Analysis (LTEA) Assay for Thyroid Hormone Responsive (THRSP) using HepaRG (AID 2283536). A digest of the protocol: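 Differentiated HepaRG cells treated 48 h in serum-free induction medium with 8 half-log concentrations up to 100 uM (0.5% DMSO), duplicates. THRSP mRNA by TaqMan qRT-PCR normalised to ACTB, GAPDH, POLR2A; bidirectional fit versus DMSO.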

Read-out in assay [14]: UDP glucuronosyltransferase (UGT1A1), UGT1A1 (gene 54658)
The assay can be described thus: LTEA_HepaRG_UGT1A1: Life Technologies and Expression Analysis (LTEA) Assay for UDP glucuronosyltransferase (UGT1A1) using HepaRG (AID 2283538). The method in brief: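 Human liver HepaRG cultures receive test chemical for 48 h, up to 100 uM in 0.5% DMSO, with phenobarbital induction controls. UGT1A1 mRNA is measured by qRT-PCR and normalized to ACTB, GAPDH and POLR2A.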

Read-out in assay [15]: UDP glucuronosyltransferase (UGT1A6), UGT1A6 (gene 54578)
As to the kind of experiment: LTEA_HepaRG_UGT1A6: Life Technologies and Expression Analysis (LTEA) Assay for UDP glucuronosyltransferase (UGT1A6) using HepaRG (AID 2283539). The method in brief:
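Endpoint is UGT1A6 transcript induction or loss in a human liver cell line, quantified by TaqMan qRT-PCR 48 h after dosing. Concentrations ran from 100 uM downward in half-log steps in 0.5% DMSO; activity was fitted in both directions versus vehicle.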

Read-out in assay [16]: X-box binding protein 1 (XBP1), XBP1 (gene 7494)
As to the kind of experiment: LTEA_HepaRG_XBP1: Life Technologies and Expression Analysis (LTEA) Assay for X-box binding protein 1 (XBP1) using HepaRG (AID 2283540). A digest of the protocol:
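Human HepaRG monolayers receive test chemical for 48 h across an eight-point half-log series starting at 100 uM. XBP1 mRNA gain or loss is scored against DMSO by qRT-PCR.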

Read-out in assay [17]: Cellular tumor antigen p53 (Homo sapiens) (UniProt P04637)
The assay can be described thus: LTEA_HepaRG_TP53: Life Technologies and Expression Analysis (LTEA) Assay for Tumor Protein P53 (TP53) using HepaRG (AID 2283537). The method in brief: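 Gain or loss of TP53 mRNA signal is scored relative to 0.5% DMSO after 48 h chemical treatment of HepaRG liver cells, tested in duplicate at eight half-log concentrations up to 100 uM.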

Nuclear factor erythroid 2-related factor 2 (Homo sapiens), sequence (Q16236 whole entry, looked up): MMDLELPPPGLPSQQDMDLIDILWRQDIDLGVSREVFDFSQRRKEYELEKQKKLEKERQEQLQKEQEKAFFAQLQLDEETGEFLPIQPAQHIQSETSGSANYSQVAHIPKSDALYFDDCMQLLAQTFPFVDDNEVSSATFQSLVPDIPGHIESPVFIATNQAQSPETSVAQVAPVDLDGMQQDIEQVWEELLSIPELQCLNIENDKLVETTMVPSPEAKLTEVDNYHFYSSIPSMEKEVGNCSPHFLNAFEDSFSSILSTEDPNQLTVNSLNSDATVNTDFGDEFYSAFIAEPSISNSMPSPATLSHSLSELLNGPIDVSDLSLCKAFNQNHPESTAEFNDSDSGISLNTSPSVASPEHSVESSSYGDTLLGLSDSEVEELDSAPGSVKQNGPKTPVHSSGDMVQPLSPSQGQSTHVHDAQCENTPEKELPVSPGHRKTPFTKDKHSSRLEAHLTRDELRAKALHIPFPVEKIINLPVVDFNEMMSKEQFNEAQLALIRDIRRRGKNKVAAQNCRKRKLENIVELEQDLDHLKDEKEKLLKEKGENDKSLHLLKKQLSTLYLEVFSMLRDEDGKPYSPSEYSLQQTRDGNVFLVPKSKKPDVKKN
Nuclear factor NF-kappa-B p105 subunit (Homo sapiens), sequence (P19838 whole entry, looked up): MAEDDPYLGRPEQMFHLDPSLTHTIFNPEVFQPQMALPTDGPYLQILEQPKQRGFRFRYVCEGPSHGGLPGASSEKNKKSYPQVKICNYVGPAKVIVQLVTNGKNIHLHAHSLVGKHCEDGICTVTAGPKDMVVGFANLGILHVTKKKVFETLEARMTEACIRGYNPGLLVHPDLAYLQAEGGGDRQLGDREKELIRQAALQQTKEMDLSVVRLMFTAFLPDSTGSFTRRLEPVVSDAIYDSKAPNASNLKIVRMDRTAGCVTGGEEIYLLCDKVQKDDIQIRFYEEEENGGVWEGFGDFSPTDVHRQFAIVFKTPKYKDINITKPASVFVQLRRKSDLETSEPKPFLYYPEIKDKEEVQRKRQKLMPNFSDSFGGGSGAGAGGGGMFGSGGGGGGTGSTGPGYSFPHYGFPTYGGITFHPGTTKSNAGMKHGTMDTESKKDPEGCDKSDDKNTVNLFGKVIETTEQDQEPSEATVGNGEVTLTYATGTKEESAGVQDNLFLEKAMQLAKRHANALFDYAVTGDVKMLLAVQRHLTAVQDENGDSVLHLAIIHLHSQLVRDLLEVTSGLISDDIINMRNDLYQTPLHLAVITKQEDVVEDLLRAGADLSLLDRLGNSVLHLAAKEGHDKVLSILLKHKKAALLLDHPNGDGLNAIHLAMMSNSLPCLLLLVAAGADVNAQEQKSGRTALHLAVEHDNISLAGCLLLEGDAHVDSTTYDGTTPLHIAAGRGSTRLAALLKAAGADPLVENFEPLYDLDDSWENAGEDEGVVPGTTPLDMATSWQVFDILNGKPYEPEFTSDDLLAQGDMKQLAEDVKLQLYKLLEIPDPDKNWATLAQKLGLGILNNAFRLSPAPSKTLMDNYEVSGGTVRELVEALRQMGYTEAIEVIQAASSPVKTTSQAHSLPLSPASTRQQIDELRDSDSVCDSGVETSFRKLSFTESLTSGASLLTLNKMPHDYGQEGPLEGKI
Signal transducer and activator of transcription 3 (Homo sapiens), sequence (P40763 whole entry, looked up): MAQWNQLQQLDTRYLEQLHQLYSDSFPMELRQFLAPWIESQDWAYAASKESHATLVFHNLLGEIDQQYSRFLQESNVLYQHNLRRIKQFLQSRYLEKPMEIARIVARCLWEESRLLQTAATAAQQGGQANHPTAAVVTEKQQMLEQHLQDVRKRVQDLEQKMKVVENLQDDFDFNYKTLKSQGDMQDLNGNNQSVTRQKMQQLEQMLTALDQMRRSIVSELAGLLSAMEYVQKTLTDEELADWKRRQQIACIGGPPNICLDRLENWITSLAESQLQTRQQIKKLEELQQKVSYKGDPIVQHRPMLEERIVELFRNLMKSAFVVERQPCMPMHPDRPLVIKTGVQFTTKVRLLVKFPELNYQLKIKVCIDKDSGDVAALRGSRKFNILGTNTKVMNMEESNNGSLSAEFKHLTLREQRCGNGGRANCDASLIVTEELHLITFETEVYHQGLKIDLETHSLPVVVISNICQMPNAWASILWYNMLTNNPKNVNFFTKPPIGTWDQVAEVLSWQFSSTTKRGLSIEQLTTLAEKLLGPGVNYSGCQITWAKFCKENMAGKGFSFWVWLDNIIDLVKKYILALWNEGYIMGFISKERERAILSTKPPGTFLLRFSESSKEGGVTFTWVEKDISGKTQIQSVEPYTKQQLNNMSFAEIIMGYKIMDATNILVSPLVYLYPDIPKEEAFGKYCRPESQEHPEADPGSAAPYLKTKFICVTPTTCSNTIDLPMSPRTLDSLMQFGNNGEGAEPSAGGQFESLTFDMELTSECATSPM
Cellular tumor antigen p53 (Homo sapiens), sequence (P04637 whole entry, looked up): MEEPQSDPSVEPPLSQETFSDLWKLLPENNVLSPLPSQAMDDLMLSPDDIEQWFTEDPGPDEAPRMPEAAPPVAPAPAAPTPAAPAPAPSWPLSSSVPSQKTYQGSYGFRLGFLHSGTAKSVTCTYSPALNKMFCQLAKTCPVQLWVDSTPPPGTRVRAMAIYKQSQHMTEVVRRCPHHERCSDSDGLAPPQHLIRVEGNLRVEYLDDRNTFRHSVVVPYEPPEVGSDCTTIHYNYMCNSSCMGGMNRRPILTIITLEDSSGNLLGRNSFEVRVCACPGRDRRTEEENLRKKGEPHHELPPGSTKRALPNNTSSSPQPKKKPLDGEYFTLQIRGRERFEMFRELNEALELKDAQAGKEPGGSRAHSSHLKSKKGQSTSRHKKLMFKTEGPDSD

On to `ClC1=C(Cl)C(Cl)(Cl)C(Cl)=C1Cl`, for which the call in assay [1], in assay [2], in assay [3], in assay [4], in [5] and in assay [6] was inactive. Moreover, the outcome in assay [7] is “inactive”; in assay [8], “inactive”; in [9], “inactive”; in assay [10], “inactive”; in assay [11] it was “inactive”; with TIMP1, TIMP1 (gene 7076) it was “inactive”. The call in [12], in assay [13], in [14], in assay [15] and in [16] was inactive.
For `C[C@@H]1C[C@H]2[C@@H]3CCC4=CC(=O)C=C[C@]4(C)[C@@]3(F)[C@@H](O)C[C@]2(C)[C@@]1(O)C(=O)COP(=O)(O)O`, the molecule was classed as inactive in assay [1], in assay [2], in assay [3], in assay [4], in assay [5] and in assay [6]. The outcome is “inactive” in [7]; “inactive” in [8]; “inactive” in assay [9]; “inactive” in assay [10]; “inactive” in assay [11]; “inactive” with TIMP1, TIMP1 (gene 7076). The result in assay [12], in [13], in [14], in assay [15] and in assay [16] was inactive.
Turning to `CCc1ccc(CCOc2ccc(CC3SC(=O)NC3=O)cc2)nc1` (configuration not stated), the call in assay [1], in assay [2], in [5], in assay [7], in assay [8] and in assay [11] was inactive. The outcome is “inactive” with TIMP1, TIMP1 (gene 7076); “inactive” in assay [12]; “inactive” in assay [15]; “inactive” in assay [16]. Also, the AC50 is 66.6 µM (active) in assay [3]; 11.6 µM (active) in [4]; 50 µM (active) in assay [6]; 67.5 µM (active) in assay [9]; 81.1 µM (active) in [10]; 83.8 µM (active) in [13]. Also, the AC50 in [17] is 80.4 µM (active); in assay [14], 12.2 µM (active).
